Screen size: about 290,000 compounds; about 3,000 (1%) were called active. Cut-off read from the data, not from the text of the source: active = inhibition mostly above about 36% (no sharp cut-off); inactive = mostly below about 34%. The sample as a whole holds a higher share of actives than the screen did.
experiment: NOD1 signaling inhibitors, primary screen, cell-based, luminescence, uHTS (AID 1578); settings: NOD1-driven NF-kB luciferase reporter cells, at 4 µM, stronger effect = higher value;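 note: HEK-293T reporter cells stimulated with the NOD1 agonist gamma-tri-DAP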

inhibition, inactive:
COC1c2ccccc2C(=O)N1CCc1ccc(Cl)cc1 (stereo unspecified) -31.1%
CCc1ccc(C(=O)/C=C/Nc2ccc(S(=O)(=O)Nc3cnc4ccccc4n3)cc2)cc1 4%
CNC(=S)Nc1cccc(S(=O)(=O)NC2=NCCC2)c1 -13.1%
COc1ccc(C(=O)NCS(=O)(=O)c2ccc(C)cc2)cc1 7.7%
Cc1cc(C)c(C2C(C#N)=C(N)Oc3n[nH]c(C)c32)cc1CN1CCOCC1 (stereo unspecified) -16%
CC(=O)Nc1ccc(S(=O)(=O)N2CCCC2C(=O)Nc2ccc3c(c2)OCCO3)cc1 (stereo unspecified) -17.3%
C/C=C/Cn1c(SCc2ccccc2)nc2c1c(=O)[nH]c(=O)n2C 35%
COc1cccc(-n2nnc3c(=O)n(CC(=O)N4CCCCC4)cnc32)c1 -13.7%
NC(=S)N/N=C/c1ccc(C(F)(F)F)cc1 -16%
O=C(Nc1ccncc1)c1cccs1 37.2%
CCN1CCN(CC(=O)N2N=C(c3cccs3)CC2c2ccc(C)cc2)C(=O)C1=O (stereo unspecified) -19.6%
NC1=NC(=O)/C(=C/c2ccc(Br)cc2)S1 25%
CCCCCn1ccc(=N)cc1 13.1%
Cc1ccc(Nc2ncnc3c2nnn3Cc2ccccc2)cc1 -7.5%
O=C(O)c1cc(=O)n(Cc2ccccc2)c(=O)[nH]1 -11.6%
COc1cc(Br)c(CN2CCCN(C)CC2)cc1OC -24.3%
Cc1cc(C)cc(NC(=O)CSc2nc(CSc3ccc(Cl)cc3)cc(=O)[nH]2)c1 8.6%
CC1=NNC(=O)C1C(c1ccc(Cl)cc1)C(C#N)C#N (stereo unspecified) -7.3%
CC(C)[C@H](NC(=O)N1CCn2c1nc1ccccc12)C(=O)N[C@@H](C(=O)O)c1ccccc1 1.1%
COc1ccc(C(NC(C)=O)c2cc(Cl)c3cccnc3c2O)cc1 (stereo unspecified) -6.4%
O=C(CN1CCCCC1)N1c2ccccc2CCc2ccccc21 7.5%

inhibition, active:
CC(C)c1nnc(NC(=O)c2ccc3c(c2)OCO3)s1 62.9%
CCOC(=O)c1c(-c2ccc(C)o2)csc1NC(=S)NC(=O)N(C)C 97.4%
Cc1cccc(Cn2nnc3c2C(=O)c2ccccc2C3=O)c1 68.5%
C[n+]1cn(/N=C/c2ccccc2)c2ccccc21 75.1%
C=CCc1cc(Cl)ccc1OCCNCCOC 43.2%
